Shown are actives, neighbours in structure and some others; about 6.8% of the full set was active somewhere.
Spn DPM-DC inh: S. pneumoniae DPM-DC inhibitors, primary screen, biochemical, PK/LDH-coupled NADH fluorescence; diphosphomevalonate decarboxylase (Streptococcus pneumoniae D39); calls only at 10 µM; 0.49% of 65,000 active; purified DPM-DC; AID 556, 2006;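 active = the 320 compounds with the highest percent inhibition in the single-dose primary screen, excluding strongly autofluorescent ones, cut at about 32% in these data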;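 note: kinetic rate of NADH fluorescence loss reporting ADP formed by the decarboxylase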
NADH enzymes: inhibitors of PK/LDH coupling enzymes, profiling panel, artefact control, biochemical, MLSMR library | coupled PK/LDH NADH assays, four targets | IC50, µM (doses to about 10 µM), inactives show top-dose inhibition | 0.02% of 65,000 active | AID 774, 2007;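 active = single-dose screening hits from any of four coupled enzyme assays that gave an IC50 when retested across doses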;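 note: the DPM-DC format reads NADH fluorescence rather than 340 nm absorbance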
Fluor 339 460: intrinsic fluorescence of library compounds, ex339/em460 – biochemical, MLSMR library, data from DPM-DC assay, artefact control, profiling panel; fluorescence fold increase at 10 µM; AID 709, 2007; 5.5% of 65,000 active; compound autofluorescence, ex339/em460 nm, NADH buffer; active compounds read high; 1 = no-compound wells, NADH background;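 active = at 10 µM, mean starting fluorescence two-fold or more over control wells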;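 note: signal is the first read of a kinetic run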
A340 absorber: compound light absorbance at 340 nm, profiling panel, artefact control, biochemical, MLSMR library, data from PS, PMK, MK assays. 65,000 tested, under 10 active. compound absorbance at 340 nm, fold over control. fold change at 10 µM. AID 708, 2007;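 active = at 10 µM dose, initial 340 nm absorbance at least 2 fold that of control wells; inactive = change under 2 fold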;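 note: initial absorbance extrapolated from kinetic A340 decline of NADH oxidation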
Spn MK inh: S. pneumoniae MK inhibitors, primary screen, biochemical, PK/LDH-coupled NADH absorbance. inhibition, % at 10 µM. purified MK, PK/LDH-coupled NADH absorbance 340 nm. AID 555, 2006. 0.48% of 65,000 active. mevalonate kinase [Streptococcus pneumoniae D39];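 active = ranked among the strongest by inhibition in the single 10 µM screen, a fixed top-ranked set picked for dose follow-up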
Spn PMK inh: S. pneumoniae PMK inhibitors, primary screen, biochemical, mevalonate pathway, pilot trial included; phosphomevalonate kinase (Streptococcus pneumoniae D39); purified PMK, PK/LDH-coupled NADH absorbance 340 nm; inhibition, % at 10 µM; 0.49% of 65,000 active; AID 539, 2006;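 active = top-ranked compounds by inhibition in the single 10 µM screen, taking a fixed number of the strongest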;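 note: 0% = full reaction with DMSO carrier and 100% = background rate without enzyme reaction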
* = called active by the depositor; i = inactive; . = no result given; + = active, no number.

SMILES | Spn DPM-DC inh | NADH enzymes | Fluor 339 460 | A340 absorber | Spn MK inh | Spn PMK inh
Cc1cc(OCC(=O)N(C)C)c2c(-c3ccccc3)cc(=O)oc2c1 | i | 13% | 1.4 | 1.1 | 7 | 9
Cc1ccc(C)c(NC(=O)CS(=O)(=O)c2cn(C)c3ccccc23)c1 | i | 3% | 1.1 | 0.98 | 9 | 1
Cc1cccc2cc3c(N)c(C(=O)N4CCOCC4)sc3nc12 | i | 8% | 1.1 | 1.1 | 15 | 9
Cc1ccc(S(=O)(=O)Nc2cc(C)nn2-c2ccccc2)cc1 | i | 4% | 1.1 | 1 | 7 | 5
CC(Oc1ccc(Cl)cc1Cl)C(=O)Nc1ncccn1 (configuration not stated) | i | 2% | 1.1 | 1 | 8 | 4
CCOC(=O)N1CCN(S(=O)(=O)c2ccc(F)cc2)CC1 | i | 7% | 1.2 | 1 | 9 | 12
CCN1C(=O)CC(c2ccco2)Sc2ccccc21 (configuration not stated) | i | 1% | 1.1 | 1 | 2 | 1
Cc1ccc(-c2oc3ccccc3c(=O)c2O)cc1 | i | 3% | 1.4 | 1 | 7 | 8
Cc1cc(C)n2cc(CSC3=NCCS3)nc2n1 | . | 1% | 4.8* | 1 | 0 | 2
C=CCn1c(=N)c(C(=O)NCCCOC)cc2c(=O)n3cccc(C)c3nc21 | . | 0% | 2.3* | 1.1 | 0 | 0
Nc1cc(S(=O)(=O)C(F)(F)F)ccc1C(=O)O | i | 0% | 1.2 | 1 | 0 | 0
COc1ccc(C(=O)Nc2ccncc2)cc1OC | i | 14% | 0.96 | 1 | 3 | 40*
COc1ccc(-c2csc(NCc3ccco3)n2)cc1C | i | 6% | 1.1 | 1 | 12 | 7
CCOc1ccc(NS(=O)(=O)c2cc(Cl)ccc2OC)cc1 | i | 3% | 1 | 1 | 9 | 8
CCOC(=O)c1c(CC(C)C)csc1NC=O | + | 14% | 0.56 | 1 | 0 | 0
CCOC(=O)C1=CSC2=NS(=O)(=O)CCN12 | i | 4% | 1.1 | 1.1 | 11 | 0
CCc1cc(=O)oc2c(CN3CCCC3)c(O)c(Cl)cc12 | . | 2% | 2.3* | 1.1 | 4 | 0
CC1(C)CC(=O)C(C(C2=C(O)CC(C)(C)CC2=O)c2cccc(O)c2)C(=O)C1 (configuration not stated) | i | 10% | 1.1 | 1.1 | 0 | 29*
CC1CCN(c2oc(-c3cccc4ccccc34)nc2C#N)CC1 | . | 13% | 3* | 1 | 9 | 10
COC(=O)c1cn(-c2ccccc2)nc1C(=O)OC | i | 5% | 1 | 0.97 | 2 | 19*
O=C(NC(O)C(=O)c1cccs1)c1cccnc1 (configuration not stated) | i | 4% | 1.1 | 0.99 | 1 | 12
CCCCc1ccc(NC(=O)COCC)cc1 | i | 1% | 1 | 0.99 | 6 | 0
Cc1nc2cc(C(=O)O)ccc2s1 | i | 6% | 1.1 | 0.99 | 4 | 14
COCCCNC(=O)CN(C1CCCCC1)S(=O)(=O)c1ccc(C)cc1 | i | 11% | 1.1 | 1 | 2 | 30*
COc1ccc(CCNC(=O)CC2Nc3cc(C)c(C)cc3NC2=O)cc1OC (configuration not stated) | i | 6% | 2.1* | 1.1 | 2 | 14
SMILES | Spn DPM-DC inh | NADH enzymes | Fluor 339 460 | A340 absorber | Spn MK inh | Spn PMK inh
CC1=C(C(=O)OCC2CCCO2)C(c2ccncc2)C2=C(CC(C)(C)CC2=O)N1 (configuration not stated) | . | 1% | 2.1* | 1.1 | 2 | 0
C=CCn1c(NC(=O)c2ccc(Br)o2)c(C(=O)OCC)sc1=S | i | 10% | 1.1 | 1.1 | 20 | 8
CC(C)Nc1oc(-c2cccc3ccccc23)nc1C#N | . | 3% | 3.8* | 1.1 | 3 | 2
COc1cc(C(=O)Nc2cnc(NC(=O)C(C)C)cc2C)cc(OC)c1OC | i | 7% | 1.1 | 0.99 | 5 | 15
CC(=O)c1cccc(NC(=O)Nc2cccnc2)c1 | + | 18% | 0.45 | 1 | 1 | 3
C=CCNc1oc(-c2ccc(OC)cc2)nc1C#N | . | 3% | 3.7* | 1 | 3 | 3
Nc1nc2sc3c(c2cc1C(=O)N1CCOCC1)CCCC3 | . | 15% | 2.2* | 1 | 28 | 1
CN(C)c1oc(-c2ccccc2)nc1C#N | . | 14% | 2.1* | 1.1 | 8 | 20
COC(=O)C1=CN(CCCN2CCCC2=O)C=C(C(=O)OC)C1c1cccs1 | . | 6% | 4.8* | 1 | 4 | 8
COc1cc2c(cc1OC)CN(Cc1cc(=O)n3cc(C)ccc3n1)CC2 | i | 10% | 2.3* | 1.1 | 5 | 6
Cc1cc(=O)oc2c(CN3CCN(C)CC3)c(O)c(Cl)cc12 | . | 5% | 2.5* | 1 | 0 | 9
Cc1c(CN(C)CCc2ccccc2)c(=O)n(-c2ccccc2)n1C | i | 11% | 1.1 | 1 | 34 | 0
COc1ccc(CNC(=O)c2cc3c(=O)n4ccccc4nc3n(Cc3cccnc3)c2=N)cc1 | i | 6% | 1.9 | 1.1 | 5 | 0
CCOC(=O)c1cn(CC)c2cc(N3CCOCC3)c(F)cc2c1=O | . | 4% | 2.3* | 1 | 9 | 16
COc1cccc2[nH]c3c(N4CCCCC4)ncnc3c12 | . | 7% | 3.7* | 1.1 | 4 | 9
CCOC(=O)c1cc2c(=O)n3ccccc3nc2n(C(C)C)c1=NC(=O)c1ccncc1 | + | 15% | 1.6 | 1.1 | 8 | 4
c1ccc(-c2nnc(OCCN3CCOCC3)c3ccccc23)cc1 | i | 0% | 1 | 1 | 0 | 0
COc1ccc(-c2ccc(-c3noc(-c4ccccc4)n3)c(OC)n2)cc1 | . | 5% | 3* | 1 | 10 | 16
Cc1ccc(C)c(CN2CCCNC2=O)c1 | i | 5% | 1.1 | 0.98 | 0 | 15
CCC(=O)N(Cc1ccco1)c1nc(-c2ccccc2)cs1 | i | 9% | 1 | 1 | 0 | 27*
Cc1ccc(OCc2nnc(NC(=O)Cc3cccs3)s2)cc1 | i | 4% | 1.1 | 1 | 11 | 0
COc1cccc(OC)c1C(=O)N1CCN(Cc2ccccc2C(F)(F)F)CC1 | i | 8% | 1.1 | 1 | 23 | 2

Screens: PubChem, SRMLSC
